# PubChem BioAssay AID463208 (Broad Institute, 2010)
# A number with no mark means an inactive call. The source made the active and inactive calls.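 How the source made its calls: active means AC50 at most tenfold above the top tested concentration; inconclusive means flat fit with 30 to 70% activity, or a poor fit; inactive means AC50 over tenfold above the top dose.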
# Assay: yeast HDAC inhibitors, dose response, mechanism study for Sdo1 growth activator project, cell lysate, fluorescence, yeast nuclear extract (AID 463208)
# Settings: yeast nuclear extract HDAC activity, fluorogenic substrate
row,SMILES,AC50
1,Cc1sc(NC(=O)c2ccnn2C)c(C#N)c1-c1ccc(F)cc1,> 50 µM
2,CC(C)C(C(=O)Nc1cccnc1)N1C(=O)c2ccccc2C1=O (stereo not drawn),> 50 µM
3,COc1ccc(-c2nc3ccccc3s2)cc1NC(=O)c1ccc(Br)o1,> 50 µM
4,CC(/C=C/C(=O)NO)=C\[C@@H](C)C(=O)c1ccc(N(C)C)cc1,< 0.00075 µM (active)
5,CC(=O)N(c1ccccc1)C1C(=O)C(=O)c2ccccc2C1=O (stereo not drawn),> 50 µM
6,Cc1ccc(Cn2c(Sc3nccc(C)n3)nc3c2c(=O)[nH]c(=O)n3C)cc1,> 50 µM
7,Cc1c(/C=N/NC(=O)c2cccc(F)c2)cnn1C,> 50 µM
8,O=C(C(c1ccccc1)c1ccccc1)N(Cc1cccs1)C1CCS(=O)(=O)C1 (stereo not drawn),> 50 µM
9,O=C(COC(=O)Cc1ccsc1)Nc1ccccc1,> 50 µM
10,Cc1ccc(Cn2c(CN3CC(C)OC(C)C3)nc3c2c(=O)n(C)c(=O)n3C)cc1 (stereo not drawn),> 50 µM
11,COc1ccc(OCC(O)Cn2c(Nc3ccccc3)nc3c2c(=O)n(C)c(=O)n3C)cc1 (stereo not drawn),> 50 µM
12,CC(C(=O)Nc1cccnc1)N1Cc2ccccc2C1=O (stereo not drawn),> 50 µM
13,COc1cc(/C=N/NC(=O)CCC(=O)NCc2ccccc2)cc(OC)c1OC,> 50 µM
14,O=C(CSc1nc(-c2cccs2)cc(C(F)(F)F)n1)NCc1ccco1,> 50 µM
15,COc1ccc(-c2nc3ccccc3o2)cc1NC(=O)c1ccc(Br)o1,> 50 µM
16,Cn1c(=O)[nH]c(=O)c2c1nc(Sc1nc3ccccc3[nH]1)n2Cc1ccccc1,> 50 µM
17,CN(C)CCCNC(=O)C1CCNCC1,> 50 µM
18,CCSc1nnc([C@H](CCSC)NC(=O)OC(C)(C)C)o1,> 50 µM
19,CC(=O)N(C)C1C(=O)C(=O)c2ccccc2C1=O (stereo not drawn),> 50 µM
20,CCN(CC)CCCNC(=O)C1CCNCC1,> 50 µM
21,O=C(Nc1cccc(Cl)c1)c1ccc(NCC2CCCO2)c([N+](=O)[O-])c1 (stereo not drawn),> 50 µM
22,Cc1c(/C=N/NC(=O)c2ccc(F)cc2)cnn1C,> 50 µM
23,CC(C(=O)Nc1cccnc1)N1C(=O)c2ccccc2C1=O (stereo not drawn),> 50 µM
